Assay results: PubChem BioAssay (NCATS)
Inconclusive results are not listed. The source made the active and inactive calls. The call rests on the fitted dose curve; in most records, active means well fitted inhibition curve with a large enough effect; inconclusive means small, poorly fitted or top-dose-only effect; inactive means flat fitted curve, though single readings scatter.

Legend:
Assay in all cases: qHTS profiling for inhibitors of Plasmodium falciparum proliferation (AID 504749); further: nearly all actives have a fitted effect of over 60% in size
CP237 = conditions: P. falciparum in erythrocytes, SYBR Green DNA, 72 h; series mostly up to 28.7 µM
In short: (§1)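 Three-day growth assay of blood-stage parasites in erythrocytes (0.3% parasitemia, 2.5% hematocrit) at 37 C, 5% CO2, quantified by SYBR Green DNA staining after overnight detergent lysis.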

CP238 = conditions: P. falciparum in erythrocytes, SYBR Green DNA, 72 h; series mostly up to 28.7 µM
In short: as §1

CP247 = conditions: P. falciparum in erythrocytes, SYBR Green DNA, 72 h; series mostly up to 28.7 µM
In short: as §1

CP250 = conditions: P. falciparum in erythrocytes, SYBR Green DNA, 72 h; series mostly up to 12.8 µM
In short: as §1

CP252 = conditions: P. falciparum in erythrocytes, SYBR Green DNA, 72 h; series mostly up to 12.8 µM
In short: as §1

CP256 = conditions: P. falciparum in erythrocytes, SYBR Green DNA, 72 h; series mostly up to 28.7 µM
In short: as §1

CP260 = conditions: P. falciparum in erythrocytes, SYBR Green DNA, 72 h; series mostly up to 28.7 µM
In short: as §1

CP262 = conditions: P. falciparum in erythrocytes, SYBR Green DNA, 72 h; series mostly up to 28.7 µM
In short: as §1

CP265 = conditions: P. falciparum in erythrocytes, SYBR Green DNA, 72 h; series mostly up to 12.8 µM
In short: as §1

CP268 = conditions: P. falciparum in erythrocytes, SYBR Green DNA, 72 h; series mostly up to 28.7 µM
In short: as §1

CP269 = conditions: P. falciparum in erythrocytes, SYBR Green DNA, 72 h; series mostly up to 28.7 µM
In short: as §1

CP286 = conditions: P. falciparum in erythrocytes, SYBR Green DNA, 72 h; series mostly up to 28.7 µM
In short: as §1

CP291 = conditions: P. falciparum in erythrocytes, SYBR Green DNA, 72 h; series mostly up to 28.7 µM
In short: as §1

CP297 = conditions: P. falciparum in erythrocytes, SYBR Green DNA, 72 h; series mostly up to 28.7 µM
In short: as §1

CP305 = conditions: P. falciparum in erythrocytes, SYBR Green DNA, 72 h; series mostly up to 28.7 µM
In short: as §1

CP315 = conditions: P. falciparum in erythrocytes, SYBR Green DNA, 72 h; series mostly up to 28.7 µM
In short: as §1

CP325 = conditions: P. falciparum in erythrocytes, SYBR Green DNA, 72 h; series mostly up to 28.7 µM
In short: as §1

CP329 = conditions: P. falciparum in erythrocytes, SYBR Green DNA, 72 h; series mostly up to 28.7 µM
In short: as §1

CP335 = conditions: P. falciparum in erythrocytes, SYBR Green DNA, 72 h; series mostly up to 12.8 µM
In short: as §1

DIV14 = conditions: P. falciparum in erythrocytes, SYBR Green DNA, 72 h; series mostly up to 28.7 µM
In short: as §1

DIV17 = conditions: P. falciparum in erythrocytes, SYBR Green DNA, 72 h; series mostly up to 28.7 µM
In short: as §1

DIV30 = conditions: P. falciparum in erythrocytes, SYBR Green DNA, 72 h; series mostly up to 28.7 µM
In short: as §1

Dd2 = conditions: P. falciparum in erythrocytes, SYBR Green DNA, 72 h; series mostly up to 28.7 µM
In short: as §1

ECU = conditions: P. falciparum in erythrocytes, SYBR Green DNA, 72 h; series mostly up to 28.7 µM
In short: as §1

FAB9 = conditions: P. falciparum in erythrocytes, SYBR Green DNA, 72 h; series mostly up to 28.7 µM
In short: as §1

GB4 = conditions: P. falciparum in erythrocytes, SYBR Green DNA, 72 h; series mostly up to 28.7 µM
In short: as §1

HB3 = conditions: P. falciparum in erythrocytes, SYBR Green DNA, 72 h; series mostly up to 28.7 µM
In short: as §1

ICS = conditions: P. falciparum in erythrocytes, SYBR Green DNA, 72 h; series mostly up to 28.7 µM
In short: as §1

JCK = conditions: P. falciparum in erythrocytes, SYBR Green DNA, 72 h; series mostly up to 28.7 µM
In short: as §1

N140 = conditions: P. falciparum in erythrocytes, SYBR Green DNA, 72 h; series mostly up to 28.7 µM
In short: as §1

P93_24 = conditions: P. falciparum in erythrocytes, SYBR Green DNA, 72 h; series mostly up to 28.7 µM
In short: as §1

P94_40 = conditions: P. falciparum in erythrocytes, SYBR Green DNA, 72 h; series mostly up to 28.7 µM
In short: as §1

PAD = conditions: P. falciparum in erythrocytes, SYBR Green DNA, 72 h; series mostly up to 28.7 µM
In short: as §1

PC15 = conditions: P. falciparum in erythrocytes, SYBR Green DNA, 72 h; series mostly up to 28.7 µM
In short: as §1

PC26 = conditions: P. falciparum in erythrocytes, SYBR Green DNA, 72 h; series mostly up to 28.7 µM
In short: as §1

PC49 = conditions: P. falciparum in erythrocytes, SYBR Green DNA, 72 h; series mostly up to 28.7 µM
In short: as §1

SC27B = conditions: P. falciparum in erythrocytes, SYBR Green DNA, 72 h; series mostly up to 28.7 µM
In short: as §1

TAB109 = conditions: P. falciparum in erythrocytes, SYBR Green DNA, 72 h; series mostly up to 12.8 µM
In short: as §1

TAB113 = conditions: P. falciparum in erythrocytes, SYBR Green DNA, 72 h; series mostly up to 28.7 µM
In short: as §1

TAB165 = conditions: P. falciparum in erythrocytes, SYBR Green DNA, 72 h; series mostly up to 28.7 µM
In short: as §1

W2 = conditions: P. falciparum in erythrocytes, SYBR Green DNA, 72 h; series mostly up to 12.8 µM
In short: as §1

Measured: Potency

C[C@]12CC[C@H](OS(=O)(=O)O)CC1=CCC1C2CC[C@]2(C)C(=O)CC[C@@H]12 (stereo partly specified)
inactive: all assays above
